Screening results as filed in PubChem.
The list is not random: actives were taken first. Their share in the collection is about 7.9%.
HCV inhibitor: HCV inhibition; Huh7.5.1 HCVcc-Cre infection, luciferase reporter, 44 h; Potency, µM (doses to about 41.8 µM), inactives show top-dose activity change, negative = inhibition, most hits filed as inhibitors; 340,000 tested, 3.4% active; active = well fitted inhibition curve with a large enough effect; inconclusive = small, poorly fitted or top-dose-only effect, or another doubt; inactive = no such curve, though single readings can be large or run the other way; also: potency is read from the fitted curve at half-maximal effect
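Cells seeded at 1,000/well and cultured 4 h, then compounds added followed by HCVcc-Cre virus (~0.5 moi). After 44 h further culture, luciferase substrate was added, plates held 15 min at room temperature, and luminescence read for 15 sec.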
LASV entry inh: Lassa virus entry inhibition; Lassa virus pseudotype entry inhibition, cell reporter; Potency, µM (series often up to 37.9 µM), for the others: at the highest dose activity change, negative = inhibition, usual class: inhibitors; 300,000 tested, 1.2% active; AID 540256; calls by dose curve; tested in HEK293 cells; also: potency is read from the fitted curve at half-maximal effect; nearly all actives have a fitted effect of over 50% in size
Marburg entry inh: inhibitors of Marburg virus binding or cell entry. Marburg virus pseudotyped entry inhibition, cell reporter. Potency, µM (top dose mostly 37.8 µM), for the others: at the top dose activity change, negative = inhibition, most hits filed as inhibitors. 300,000 tested, 1.8% active. AID 540276; calls by dose curve; tested in HEK293 cells; also: potency is read from the fitted curve at half-maximal effect
HCMV inh: human cytomegalovirus inhibition; HFF cells, HCMV-luciferase reporter, 72 h; stronger effect = lower value; activity change, negative = inhibition, % at 57.5 µM; 410,000 tested, 4.5% active; in the data active = activity change below about -60%; inconclusive = no clear call, values can overlap the other calls; inactive = above about -39%
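Two-dose cell screen: HFF monolayers treated with compounds and infected with luciferase-expressing HCMV at 1 PFU/cell, 72 h at 37C, then lysed for luciferase measurement.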
FMDV antiviral: foot and mouth disease virus antiviral activity; FMDV antiviral cell-based qHTS; Potency, µM (titrated, usually from 57.9 µM), inactives show at the top dose activity change, negative = inhibition, hits mostly inhibitors; 410,000 tested, 1.2% active; calls by dose curve; tested in HEK293T cells; also: read-out not given here; potency is read from the fitted curve at half-maximal effect; nearly all actives have a fitted effect of over 45% in size
* hit, by the source's call; u = inconclusive; x = not tested or not shown; [ ] = remark or other dose. % is scaled to controls: 0 for no effect and ±100 for the full control effect.

SMILES	HCV inhibitor	LASV entry inh	Marburg entry inh	HCMV inh	FMDV antiviral
Cc1cccc(NC(=O)CN2CCN(C(=O)CN3C(=O)NC4(CC(C)CC(C)(C)C4)C3=O)CC2)c1C (stereo not drawn)	u	x	x	0	-29%
COc1cccc(C2CC(=O)Nc3c2c(=O)n(C)c2nc4ccccc4n32)c1 (stereo not drawn)	x	12%[46.1 µM]	4%[46.1 µM]	11	-17%
COC(=O)C(C)Sc1ccc2nnc(-c3ccc(F)cc3)n2n1 (stereo not drawn)	-5%	u	-2%	-11	6%
COc1ccc(-c2c(C)nn3c4c(cnc23)C(=O)CC(c2ccccc2)C4)cc1 (stereo not drawn)	x	1%[46.1 µM]	-2%[46.1 µM]	-15	-11%
Cc1c(OCC(=O)NC2CC(C)(C)NC(C)(C)C2)ccc2c1oc(=O)c1ccccc12	2µM*	x	x	-15	-12%
Oc1cccc(Nc2c3ccccc3nc3ccccc23)c1	u	x	x	-100*	u
Oc1ccc(Nc2nc(-c3ccccc3O)nc3ccccc23)cc1	11µM*	x	x	79	0%
CN(C)Cc1c(O)ccc2c(-c3ccccc3)cc(=O)oc12	0%	u	13%[46.1 µM]	-35	-3%
CS(=O)(=O)c1ccc(CNC(=O)C2(C(F)(F)F)CC(CCCO)CCCO2)cc1 (stereo not drawn)	u	x	x	-67*	0%
Cc1ccc(S(=O)(=O)N2CCCCC2)cc1NC(=O)Cn1cnnn1	27%	x	x	-6	-15%
O=C1C2C(C(=O)N1/N=C/c1ccc([N+](=O)[O-])o1)C1C=CC2C12CC2 (stereo not drawn)	11%	u	u	-5	u
CCCC(C(=O)NC1CCCC1)N(C(=O)Cn1nnc(-c2ccc(C)o2)n1)c1ccccc1F (stereo not drawn)	-19%	-17%[46.1 µM]	u	-8	6%
CC(C)Nc1oc(-c2ccccc2)nc1-c1ccc(C(F)(F)F)cc1	x	x	-8%[14.2 µM]	x	x
O=C1CCCc2oc3c(c21)CCCC3	6%	2%	13%[46.1 µM]	16	-5%
CN(CC(=O)Nc1ccc(Cl)cc1)C(=O)c1cccc(S(=O)(=O)N2CCN(Cc3ccccc3)CC2)c1	11µM*	-18%	u	-73*	22µM*
FC(F)(F)c1nnc2c(Sc3ccc(Cl)cc3)nc3ccccc3n12	u	4%	2%	-103*	u
Cc1oc(-c2ccc(C(=O)NCc3ccccc3)cc2)nc1CS(=O)(=O)c1ccccc1	x	-2%[46.1 µM]	x	0	u
Cc1ccc(C(=O)NCC(=O)NCCSc2ccc(Br)cc2)cc1	-11%	7%[46.1 µM]	-5%	-40	11%
Cc1cccc(N=N/C(=C\O)C(=O)c2ccc(Br)cc2)c1	10µM*	5.6µM*	7.9µM*	-77*	-13%
CCc1nn(CC(=O)NCCN(CC)CC)c(=O)c2cc3occc3n12	x	-9%[46.1 µM]	u	-21	-6%
CCCCCCc1cc2cc(-c3nnc(-c4cccc(Cl)c4)o3)c(=O)oc2cc1O	x	u	x	-24	-1%
O=C(C(Cl)Cl)N1CCN(Cc2ccc3c(c2)OCO3)CC1	u	x	x	-74*	-7%
COc1ccc(OC)c(-c2cc(Cl)c3c(c2)CC(CNC(=O)c2coc4c2C(=O)CCC4)O3)c1 (stereo not drawn)	x	x	x	x	18%
CCc1ccc(NC(=O)[C@H](C)NC(=O)C2CCN(C(=O)[C@@H](NC(=O)OC(C)(C)C)C(C)C)CC2)cc1	-12%	x	5%	-71*	48%
COc1ccccc1N1CCN(Cc2cc3c(cc2O)OCO3)CC1	3%	-13%[46.1 µM]	-9%[46.1 µM]	-15	-15%
SMILES	HCV inhibitor	LASV entry inh	Marburg entry inh	HCMV inh	FMDV antiviral
CCc1ccc(NC(=O)Nc2ccc3c(c2)N(C)C(=O)CS3)cc1	-22%	x	x	-69*	-7%
O=C(c1ccco1)N1CCN(C(c2cccs2)c2nnnn2C2CCCC2)CC1 (stereo not drawn)	-7%	11%	u	-101*	18%
O=C1NC(=O)N(CCc2ccc(F)cc2)C(=O)/C1=C\C=C\c1ccccc1	4µM*	x	9%[46.1 µM]	-33	10µM*
Cc1nc(SCC(=O)Nc2nc3ccccc3s2)c(C#N)c(C)c1C	u	u	u	-94*	0.1µM*
Cc1cc(C)cc(N/C(N)=N/c2nc(C)cc(C)n2)c1	-66%	21µM*	u	38	-28%
O=C(CN1CCN(S(=O)(=O)c2ccccc2)CC1)Nc1ccc([N+](=O)[O-])cc1	u	-17%	2%	-69*	0%
Cc1ccc(NC(=O)COC(=O)c2ccccc2-c2nc3ccccc3s2)c(C)c1	-16%	-12%	25%	-68*	-24%
COc1ccccc1CNC(=O)C/C(C)=N/NC(=O)Cc1ccccc1	-2%	9%	u	-7	17%
O=C(Cc1ccccc1F)N1CCC(c2nc3c(nnn3Cc3cccc(Cl)c3)c(=O)[nH]2)CC1	x	u	-17%[46.1 µM]	-62*	-18%
N#C/C(=C/N1CCOCC1)c1ccccc1	3.2µM*	15%	u	14	-44%
N/C(=N\OC(=O)COc1ccc(Br)cc1Cl)c1ccccn1	-6%	2µM*	u	22	-36%
O=C(NC1=NC2CCCCC2N1)c1ccccc1 (stereo not drawn)	19%	u	u	-6	13µM*
Cc1cc(C)cc(NC(=O)Cn2c3ncccc3c(=O)n2-c2ccc(C)c(C)c2)c1	x	-7%[46.1 µM]	x	28	-18%
CC(C)(C)c1ccc(C(=O)O/N=C(\N)c2ccccn2)cc1	u	u	u	-99*	0.1µM*
CCC(C)NCCC(=O)Nc1ccc(Cl)c(S(=O)(=O)Nc2ccc(Cl)cc2)c1 (stereo not drawn)	u	7%	11µM*	-2	19%
O=C(c1cccc(S(=O)(=O)NCc2ccccc2)c1)N1CCN(Cc2ccccc2)CC1	-7%	-17%	14%	-97*	-18%
Fc1cccc(F)c1/C=C/c1ccc2ccccc2n1	-8%	u	u	55	-51%
CC(=O)N1CCCc2cc(S(=O)(=O)N(CCN(C)C)Cc3ccccc3)ccc21	x	25%[46.1 µM]	x	-8	-2%
O=C(CSc1nc2ncccc2[nH]1)Nc1cc(F)ccc1F	x	x	1%[46.1 µM]	-21	-16%
C=CCNC(=S)N1CCN(Cc2ccc3c(c2)OCO3)CC1	1%	x	x	-98*	-7%
Cc1c(C(=O)Nc2ccc3c(c2)OCCO3)sc2ncnc(N3CCCCC3C)c12 (stereo not drawn)	11µM*	x	x	u	u
Cc1ccc2sc(N(CCCN(C)C)C(=O)CCS(=O)(=O)c3ccccc3)nc2c1C	u	x	x	0	32µM*
O=C(CNC(=O)C1CC1)Nc1ccc(F)c(F)c1F	9%	29%[46.1 µM]	3%[46.1 µM]	44	10%
O=C(Cn1c2ccc(F)cc2c2nc3n(c(=O)c21)CCS3)Nc1ccc(Cl)cc1F	u	-12%	u	u	u
O=C(O)c1cc(O)c2c(c1)[C@H]([C@H]1c3cc(C(=O)O)cc(O)c3C(=O)c3c(O[C@@H]4OC(CO)C(O)C(O)C4O)cccc31)c1cccc(O[C@@H]3OC(CO)C(O)C(O)C3O)c1C2=O (stereo partly drawn)	x	15%	u	x	x
COc1cccc(Nc2ncc3nc(-c4ccc(Cl)cc4)c(=O)n(C4CC4)c3n2)c1	x	x	x	x	-17%
